Data: PubChem BioAssay (NCI)
About 79,000 compounds went through this panel and 15% of them were active in at least one assay; those are over-represented in the sample as a whole. Values without a mark were called inactive. The source made the active and inactive calls. Rule as the data show it: active = growth inhibition above about 70%; inactive = the rest.

Columns and labels:
[1] = NCI Yeast Anticancer Drug Screen. Data for the rad52 strain (AID 147);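 also: 0% = growth of vehicle-treated control cultures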; details: S. cerevisiae rad52 mutant growth inhibition, stronger effect = higher value
In short: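 Screen used a yeast mutant impaired in DNA repair. After compound exposure, growth was measured. Values reflect inhibition compared with vehicle-treated cells.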

[2] = NCI Yeast Anticancer Drug Screen. Data for the wt1 strain (AID 149);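 also: 0% = growth of vehicle-treated wt1 cultures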; details: S. cerevisiae wt1 strain (SPY 50644) growth inhibition, stronger effect = higher value
In short: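 Each compound is tested on wt1 yeast and the loss of growth versus vehicle gives the inhibition value.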

[3] = NCI Yeast Anticancer Drug Screen. Data for the rad50EPP+ strain (AID 151);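 also: 0% = growth of vehicle-treated control cultures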; details: S. cerevisiae rad50 mutant strain, stronger effect = higher value
In short: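 Exposing the rad50EPP+ strain to each compound, growth was compared with vehicle-only cultures to give inhibition.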

[4] = NCI Yeast Anticancer Drug Screen. Data for the mgt1 strain (AID 153); details: S. cerevisiae mgt1 mutant growth inhibition, stronger effect = higher value
In short: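 Genetically defined yeast (mgt1) treated with compound; inhibition of growth expressed against vehicle-treated controls.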

[5] = NCI Yeast Anticancer Drug Screen. Data for the rad50 strain (AID 155);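 also: 0% = growth of vehicle-only cultures of the same strain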; details: S. cerevisiae rad50 strain growth inhibition, stronger effect = higher value
In short: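 Vehicle-treated cultures provide the reference for the growth inhibition reported for compound-exposed, repair-deficient yeast.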

[6] = NCI Yeast Anticancer Drug Screen. Data for the mec2-1 strain (AID 157); details: S. cerevisiae mec2-1 strain, stronger effect = higher value
In short: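 Readout is yeast growth inhibition, normalised to vehicle-treated controls, in the mec2-1 strain exposed to compound.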

[7] = NCI Yeast Anticancer Drug Screen. Data for the rad14 strain (AID 159);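 also: 0% = growth of vehicle-treated control cultures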; details: S. cerevisiae rad14 strain growth inhibition, stronger effect = higher value
In short: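 Inhibition of growth is reported for a repair-deficient yeast mutant following compound treatment, calculated relative to cultures that received vehicle.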

[8] = NCI Yeast Anticancer Drug Screen. Data for the sgs1 mgt1 strain (AID 161);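 also: 0% = growth of cultures given vehicle only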; details: S. cerevisiae sgs1 mgt1 strain, stronger effect = higher value
In short: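 Compounds are added to genetically altered yeast, and growth is compared with cultures given vehicle alone to give percent inhibition.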

[9] = NCI Yeast Anticancer Drug Screen. Data for the cln2 rad14 strain (AID 165);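 also: 0% = growth equal to vehicle treated cultures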; details: S. cerevisiae cln2 rad14 strain, stronger effect = higher value
In short: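 Relative to vehicle controls, growth inhibition of compound-treated cln2 rad14 yeast was recorded.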

[10] = NCI Yeast Anticancer Drug Screen. Data for the bub3 strain (AID 167); details: S. cerevisiae bub3 mutant strain, stronger effect = higher value
In short: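 Mutant yeast screening strain plus compound; vehicle-treated cultures serve as the 0% inhibition reference.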

[11] = NCI Yeast Anticancer Drug Screen. Data for the wt2 strain (AID 169); details: S. cerevisiae wt2 strain growth inhibition, stronger effect = higher value
In short: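 Values express reduction in yeast growth under compound treatment, referenced to vehicle-treated cells.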

[12] = NCI Yeast Anticancer Drug Screen. Data for the mlh1 strain (AID 171);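 also: 0% = growth of vehicle-treated control cultures of the same strain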; details: S. cerevisiae mlh1 strain growth inhibition, stronger effect = higher value
In short: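 Steps: expose the defined-mutant yeast strain to compound; expose a parallel culture to vehicle; measure growth; express compound effect as inhibition relative to the vehicle culture.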

[13] = NCI Yeast Anticancer Drug Screen. Data for the sgs1 strain (AID 173);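 also: 0% = growth of vehicle-only control cultures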; details: S. cerevisiae sgs1 mutant, stronger effect = higher value
In short: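 Treat defined-mutant yeast with compound; measure growth; calculate inhibition relative to vehicle-treated cells.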

[14] = NCI Yeast Anticancer Drug Screen. Data for the mlh1 rad18 strain (AID 175); details: S. cerevisiae mlh1 rad18 strain growth inhibition, stronger effect = higher value
In short: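 Test agents were incubated with a yeast strain of defined genotype (DNA damage repair defect). Inhibition of growth was derived by comparison with vehicle-exposed cultures.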

[15] = NCI Yeast Anticancer Drug Screen. Data for the rad18 strain (AID 177); details: S. cerevisiae rad18 mutant growth inhibition, stronger effect = higher value
In short: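 A genetically defined yeast mutant impaired in DNA damage repair was treated with test compounds, then its growth was measured against cultures receiving vehicle alone.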

[16] = at 5.0 µM (retest, dose inferred, filed as 0.5)
[17] = at 50.0 µM (retest, dose inferred, filed as 5.0)

**Q.** Which growth inhibition ([1]; at 1.2 µM) does the source give for `c1ccc([P+](CCN2Cc3ccccc3C2)(c2ccccc2)c2ccccc2)cc1` here?
**A.** 29%

**Q.** What about the growth inhibition ([1]; at 3.7 µM) of the same compound?
**A.** 54%

**Q.** What about the growth inhibition ([1]; at 11.0 µM) of the same compound?
**A.** 39%

**Q.** What about the growth inhibition ([1]; at 33.0 µM) of the same compound?
**A.** 64%

**Q.** What about the growth inhibition ([1]; at 100.0 µM) of the same compound?
**A.** 95% (active)

**Q.** What about the growth inhibition ([2]; at 1.2 µM) of the same compound?
**A.** -7%

**Q.** And the growth inhibition ([2]; at 3.7 µM)?
**A.** 31%

**Q.** And the growth inhibition ([2]; at 11.0 µM)?
**A.** 26%

**Q.** And the growth inhibition ([2]; at 33.0 µM)?
**A.** 38%

**Q.** And the growth inhibition ([2]; at 100.0 µM)?
**A.** 95% (active)

**Q.** And the growth inhibition ([3]; at 1.2 µM)?
**A.** -21%

**Q.** What about the growth inhibition ([3]; at 3.7 µM) of the same compound?
**A.** -15%

**Q.** What about the growth inhibition ([3]; at 11.0 µM) of the same compound?
**A.** -10%

**Q.** What about the growth inhibition ([3]; at 33.0 µM) of the same compound?
**A.** -8%

**Q.** And the growth inhibition ([3]; at 100.0 µM)?
**A.** 6%

**Q.** What about the growth inhibition ([4]; at 1.2 µM) of the same compound?
**A.** -19%

**Q.** What about the growth inhibition ([4]; at 3.7 µM) of the same compound?
**A.** 2%

**Q.** What about the growth inhibition ([4]; at 11.0 µM) of the same compound?
**A.** 28%

**Q.** What about the growth inhibition ([4]; at 33.0 µM) of the same compound?
**A.** 48%

**Q.** And the growth inhibition ([4]; at 100.0 µM)?
**A.** 95% (active)

**Q.** What about the growth inhibition ([5]; at 1.2 µM) of the same compound?
**A.** 30%

**Q.** And the growth inhibition ([5]; at 3.7 µM)?
**A.** 64%

**Q.** What about the growth inhibition [5, 16] of the same compound?
**A.** 64%

**Q.** What about the growth inhibition ([5]; at 11.0 µM) of the same compound?
**A.** 61%

**Q.** What about the growth inhibition ([5]; at 33.0 µM) of the same compound?
**A.** 61%

**Q.** What about the growth inhibition [5, 17] of the same compound?
**A.** 69%

**Q.** What about the growth inhibition ([5]; at 50.0 µM) of the same compound?
**A.** 72.1% (active)

**Q.** What about the growth inhibition ([5]; at 100.0 µM) of the same compound?
**A.** 95% (active)

**Q.** What about the growth inhibition ([6]; at 1.2 µM) of the same compound?
**A.** -15%

**Q.** And the growth inhibition ([6]; at 3.7 µM)?
**A.** 39%

**Q.** What about the growth inhibition [6, 16] of the same compound?
**A.** 49%

**Q.** And the growth inhibition ([6]; at 11.0 µM)?
**A.** 36%

**Q.** What about the growth inhibition ([6]; at 33.0 µM) of the same compound?
**A.** 67%

**Q.** What about the growth inhibition [6, 17] of the same compound?
**A.** 81% (active)

**Q.** And the growth inhibition ([6]; at 50.0 µM)?
**A.** 78.9% (active)

**Q.** What about the growth inhibition ([6]; at 100.0 µM) of the same compound?
**A.** 95% (active)

**Q.** And the growth inhibition ([7]; at 1.2 µM)?
**A.** -22%

**Q.** And the growth inhibition ([7]; at 3.7 µM)?
**A.** 13%

**Q.** What about the growth inhibition ([7]; at 11.0 µM) of the same compound?
**A.** 21%

**Q.** And the growth inhibition ([7]; at 33.0 µM)?
**A.** 53%

**Q.** What about the growth inhibition ([7]; at 100.0 µM) of the same compound?
**A.** 70% (active)

**Q.** And the growth inhibition [8, 16]?
**A.** 22%

**Q.** What about the growth inhibition [8, 17] of the same compound?
**A.** 97% (active)

**Q.** And the growth inhibition ([8]; at 50.0 µM)?
**A.** 82% (active)

**Q.** What about the growth inhibition [9, 16] of the same compound?
**A.** 23%

**Q.** What about the growth inhibition [9, 17] of the same compound?
**A.** 25%

**Q.** What about the growth inhibition ([9]; at 50.0 µM) of the same compound?
**A.** 76% (active)

**Q.** And the growth inhibition ([10]; at 1.2 µM)?
**A.** 7%

**Q.** And the growth inhibition ([10]; at 3.7 µM)?
**A.** 39%

**Q.** What about the growth inhibition [10, 16] of the same compound?
**A.** 21%

**Q.** And the growth inhibition ([10]; at 11.0 µM)?
**A.** 31%

**Q.** And the growth inhibition ([10]; at 33.0 µM)?
**A.** 64%

**Q.** What about the growth inhibition [10, 17] of the same compound?
**A.** 98% (active)

**Q.** And the growth inhibition ([10]; at 50.0 µM)?
**A.** 79.1% (active)

**Q.** And the growth inhibition ([10]; at 100.0 µM)?
**A.** 94% (active)

**Q.** And the growth inhibition ([11]; at 1.2 µM)?
**A.** -45%

**Q.** And the growth inhibition ([11]; at 3.7 µM)?
**A.** -19%

**Q.** And the growth inhibition ([11]; at 11.0 µM)?
**A.** 11%

**Q.** What about the growth inhibition ([11]; at 33.0 µM) of the same compound?
**A.** 31%

**Q.** And the growth inhibition ([11]; at 100.0 µM)?
**A.** 93% (active)

**Q.** What about the growth inhibition ([12]; at 1.2 µM) of the same compound?
**A.** -39%

**Q.** And the growth inhibition ([12]; at 3.7 µM)?
**A.** 18%

**Q.** And the growth inhibition ([12]; at 11.0 µM)?
**A.** 32%

**Q.** And the growth inhibition ([12]; at 33.0 µM)?
**A.** 60%

**Q.** And the growth inhibition ([12]; at 100.0 µM)?
**A.** 95% (active)

**Q.** What about the growth inhibition ([13]; at 1.2 µM) of the same compound?
**A.** 13%

**Q.** What about the growth inhibition ([13]; at 3.7 µM) of the same compound?
**A.** 35%

**Q.** What about the growth inhibition ([13]; at 11.0 µM) of the same compound?
**A.** 53%

**Q.** What about the growth inhibition ([13]; at 33.0 µM) of the same compound?
**A.** 67%

**Q.** And the growth inhibition ([13]; at 100.0 µM)?
**A.** 96% (active)

**Q.** What about the growth inhibition [14, 16] of the same compound?
**A.** 71% (active)

**Q.** And the growth inhibition [14, 17]?
**A.** 87% (active)

**Q.** What about the growth inhibition ([14]; at 50.0 µM) of the same compound?
**A.** 88.8% (active)

**Q.** What about the growth inhibition ([15]; at 1.2 µM) of the same compound?
**A.** 49%

**Q.** And the growth inhibition ([15]; at 3.7 µM)?
**A.** 71% (active)

**Q.** What about the growth inhibition ([15]; at 11.0 µM) of the same compound?
**A.** 58%

**Q.** What about the growth inhibition ([15]; at 33.0 µM) of the same compound?
**A.** 74% (active)

**Q.** And the growth inhibition ([15]; at 100.0 µM)?
**A.** 96% (active)
